Reference: PubChem BioAssay (EPA / NIEHS)
Several values for one entry are separate records, joined by “and”; a condition that tells them apart may be missing. Equal entries are not always repeated. Results filed as inconclusive are left out. Where a structure was tested more than once in an assay, its records may differ in their call. Activity calls are given as the source filed them. The calls were made as follows, unless noted: active = hit-call score of the fitted dose curve at least 0.9, where 1 is the maximum; inactive = score below 0.9.

Key:
[1] = read-out: TIMP metallopeptidase inhibitor 1 (TIMP1), TIMP1 (gene 7076); test: BSK_hDFCGF_TIMP1: BioMAP Diversity Plus: hDFCGF Assay for TIMP metallopeptidase inhibitor 1 (TIMP1) Biomarker Activity (AID 2283062); details: primary human foreskin fibroblasts; actives raise or lower the signal
Summary of the method: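 Human skin fibroblasts (primary), hDFCGF system; compound exposure 24 h; TIMP-1 by ELISA; bidirectional fit vs DMSO negative control; overt cytotoxicity by SRB in parallel wells.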

[2] = read-out: Plasminogen activator inhibitor-1 (PAI1), SERPINE1 (gene 5054); test: BSK_hDFCGF_PAI1: BioMAP Diversity Plus: hDFCGF Assay for Plasminogen activator inhibitor-1 (PAI1) Biomarker Activity (AID 2283066); details: primary human foreskin fibroblasts; actives raise or lower the signal
Summary of the method: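 Human foreskin fibroblasts in the hDFCGF system were dosed with compound for 24 h; PAI-1 was quantified by ELISA. Bidirectional curve fitting used DMSO as negative control and baseline.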

[3] = read-out: Interferon-gamma inducible Protein 10 (IP10), CXCL10 (gene 3627); test: BSK_KF3CT_IP10: BioMAP Diversity Plus: KF3CT Assay for Interferon-gamma inducible Protein 10 (IP10) Biomarker Activity (AID 2283068); details: primary human keratinocytes with fibroblasts; actives raise or lower the signal
Summary of the method: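 ELISA read-out of IP-10 after 24 h chemical dosing of human skin primary co-culture (keratinocytes, foreskin fibroblasts). Gain or loss of signal relative to DMSO, bidirectional curve fit.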

[4] = BSK_KF3CT_SRB: Viability Assessment in the BioMAP Diversity Plus: KF3CT Assay (AID 2283069); details: primary human keratinocytes with fibroblasts;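 also: total protein by sulforhodamine B staining as a cytotoxicity measure; fitted for both signal gain and loss against DMSO baseline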
Summary of the method: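 Human keratinocyte and foreskin fibroblast co-culture exposed to chemical for 24 h. Total protein measured in parallel cultures by 0.1% sulforhodamine B staining after 10% TCA fixation, read at 560 nm; bidirectional fit relative to DMSO.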

[5] = read-out: Interleukin-1 alpha (IL1a), IL1A (gene 3552); test: BSK_KF3CT_IL1a: BioMAP Diversity Plus: KF3CT Assay for Interleukin-1 alpha (IL1a) Biomarker Activity (AID 2283070); details: primary human keratinocytes with fibroblasts; actives raise or lower the signal
Summary of the method: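 Primary human keratinocyte plus foreskin fibroblast co-culture, dosed and measured at 24 h in 96-well plates. IL-1a level quantified by ELISA; bidirectional fit relative to DMSO.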

[6] = read-out: TIMP metallopeptidase inhibitor 2 (TIMP2), TIMP2 (gene 7077); test: BSK_KF3CT_TIMP2: BioMAP Diversity Plus: KF3CT Assay for TIMP metallopeptidase inhibitor 2 (TIMP2) Biomarker Activity (AID 2283071); details: primary human keratinocytes with fibroblasts; actives raise or lower the signal
Summary of the method: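 Human primary keratinocyte/foreskin fibroblast co-culture dosed with chemical and sampled at 24 h. TIMP-2 levels quantified by ELISA; bidirectional fitting against DMSO negative control as baseline.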

[7] = read-out: Matrix Metallopeptidase 9 (MMP9), MMP9 (gene 4318); test: BSK_KF3CT_MMP9: BioMAP Diversity Plus: KF3CT Assay for Matrix Metallopeptidase 9 (MMP9) Biomarker Activity (AID 2283074); details: primary human keratinocytes with fibroblasts; actives raise or lower the signal;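 as to AC50: MMP9 protein level quantified by ELISA in the co-culture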
Summary of the method: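 Human keratinocyte and foreskin fibroblast co-culture exposed to chemicals for 24 h; MMP9 biomarker measured by ELISA, bidirectional fitting relative to DMSO; cytotoxicity tracked by SRB total protein staining in parallel cultures.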

[8] = read-out: urokinase plasminogen activator (uPA), PLAU (gene 5328); test: BSK_KF3CT_uPA: BioMAP Diversity Plus: KF3CT Assay for urokinase plasminogen activator (uPA) Biomarker Activity (AID 2283075); details: primary human keratinocytes with fibroblasts; actives raise or lower the signal
Summary of the method: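 Primary human keratinocyte/foreskin fibroblast co-culture exposed to chemical; uPA measured by ELISA at 24 h. Bidirectional fit versus DMSO, with parallel SRB total-protein staining for cytotoxicity.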

[9] = BSK_LPS_SRB: Viability Assessment in the BioMAP Diversity Plus: LPS Assay (AID 2283079); details: primary human HUVEC with PBMC;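 also: total protein by sulforhodamine B absorbance as a cytotoxicity measure; measured one day after compound addition; fitted in both directions against DMSO so loss or gain of signal counts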
Summary of the method: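 Readout is SRB absorbance at 560 nm (0.1% stain, TCA-fixed parallel cultures) as a total-protein cytotoxicity measure. Cells: primary human umbilical vein endothelium plus peripheral blood mononuclear cells, 24 h after chemical exposure; DMSO served as baseline.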

[10] = read-out: Tumor necrosis factor (Homo sapiens) (UniProt P01375); test: BSK_LPS_TNFa: BioMAP Diversity Plus: LPS Assay for Tumour Necrosis Factor alpha (TNFa) Biomarker Activity (AID 2283085); details: primary human HUVEC with PBMC; actives raise or lower the signal
Summary of the method: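 Human umbilical vein endothelial cells co-cultured with PBMC were exposed to test chemical and TNFa measured by ELISA 24 h after dosing. Bidirectional curve fitting was done relative to DMSO as negative control and baseline.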

[11] = read-out: Vascular cell adhesion molecule 1 (VCAM1), VCAM1 (gene 7412); test: BSK_LPS_VCAM1: BioMAP Diversity Plus: LPS Assay for Vascular cell adhesion molecule 1 (VCAM1) Biomarker Activity (AID 2283086); details: primary human HUVEC with PBMC; actives raise or lower the signal
Summary of the method: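 Human umbilical vein endothelial cells co-cultured with peripheral blood mononuclear cells under LPS stimulation were exposed to test chemical for 24 h. VCAM-1 levels were then measured by ELISA, with bidirectional curve fitting relative to DMSO as negative control and baseline.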

CD38, CD38 (gene 952) = test: BSK_SAg_CD38: BioMAP Diversity Plus: SAg Assay for CD38 Biomarker Activity (AID 2283087); details: primary human HUVEC with PBMC; actives raise or lower the signal
Summary of the method: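 Fluorescence ELISA of cell-surface CD38 served as the read-out, with either increase or decrease fitted against DMSO controls. Cells were a human umbilical vein endothelium plus PBMC co-culture under SEB/TSST-1 stimulation, measured 24 h after dosing.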

[12] = read-out: Monocyte Chemoattractant Protein-1 (MCP1), CCL2 (gene 6347); test: BSK_SAg_MCP1: BioMAP Diversity Plus: SAg Assay for Monocyte Chemoattractant Protein-1 (MCP1) Biomarker Activity (AID 2283090); details: primary human HUVEC with PBMC; actives raise or lower the signal
Summary of the method: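 MCP-1 levels in the endothelial–PBMC SAg co-culture were quantified by ELISA at 24 h post-dosing; both increases and decreases versus DMSO scored. Cytotoxicity monitored by SRB total protein in parallel cultures.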

[13] = read-out: Monokine induced gamma interferon (MIG), CXCL9 (gene 4283); test: BSK_SAg_MIG: BioMAP Diversity Plus: SAg Assay for Monokine induced gamma interferon (MIG) Biomarker Activity (AID 2283092); details: primary human HUVEC with PBMC; actives raise or lower the signal
Summary of the method: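 Endothelial cells and PBMC were co-cultured, exposed to test chemicals, and sampled 24 h later. MIG was measured by ELISA, and responses were fitted in both directions relative to DMSO.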

[14] = BSK_SAg_Proliferation: Cell Proliferation Assessment in the BioMAP Diversity Plus: SAg Assay (AID 2283095); details: primary human HUVEC with PBMC;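 also: relative cell number as total protein by SRB absorbance in sub-confluent culture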
Summary of the method: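 Human umbilical vein endothelial cells co-cultured with peripheral blood mononuclear cells; total protein measured by sulforhodamine B staining (0.1% SRB after 10% TCA fixation), absorbance at 560 nm, at 96 h. Bidirectional fit against DMSO baseline.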

[15] = BSK_SAg_SRB: Viability Assessment in the BioMAP Diversity Plus: SAg Assay (AID 2283096); details: primary human HUVEC with PBMC;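 also: cells read one day after compound addition; hits may be either gain or loss of signal compared with DMSO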
Summary of the method: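 Human umbilical vein endothelial cells co-cultured with PBMC, read 24 h after compound dosing. Total protein measured by sulforhodamine B staining (0.1% SRB after 10% TCA fixation, absorbance 560 nm); bidirectional fit versus DMSO baseline.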

[16] = read-out: Collagen I, COL1A1 (gene 1277); test: BSK_hDFCGF_CollagenI: BioMAP Diversity Plus: hDFCGF Assay for Collagen I Biomarker Activity (AID 2284250); details: primary human foreskin fibroblasts
Summary of the method: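 Primary human foreskin fibroblasts (hDFCGF system) exposed to chemical for 24 h; Collagen I measured by ELISA. Activity fitted in the positive direction relative to DMSO baseline, with SRB total-protein staining in parallel cultures for overt cytotoxicity.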

[17] = biological target: Steroid hormone receptor ERR1 (Homo sapiens) (UniProt P11474); test: ATG_ERRa_TRANS: Attagene TRANS-FACTORIAL HepG2 Assay for human Estrogen-Related Receptor alpha (ERRa) (AID 2282971; active = hit-call score of the fitted dose curve at least 0.9, where 1 is the maximum); details: HepG2 Attagene TRANS reporter, ERRa transactivation
Summary of the method: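 Reporter transcript induction was quantified by RT-PCR and capillary electrophoresis of FAM-labelled, HpaI-cut products after 24 h treatment of HepG2 cells carrying transiently transfected GAL4-UAS reporter units and an exogenous ERRa-Gal4 fusion; activity scored as increase over DMSO.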

[18] = biological target: Bile acid receptor (Homo sapiens) (UniProt Q96RI1); test: ATG_FXR_TRANS: Attagene TRANS-FACTORIAL HepG2 Assay for Farnesoid X Receptor (FXR) (AID 2282979; active = hit-call score of the fitted dose curve at least 0.9, where 1 is the maximum;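 also: hits raise reporter mRNA above DMSO so AC50 marks FXR activation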); details: HepG2 Attagene TRANS FXR-GAL4 reporter transcription
Summary of the method: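 Transient transfection of HepG2 with multiplexed GAL4-UAS reporter units; exogenous FXR-GAL4 chimera. Dose 24 h → TriZol RNA → oligo(dT) RT → PCR, 6-FAM primer extension, HpaI cut → CE. Gain vs DMSO.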

Measured: AC50

Sequence of Tumor necrosis factor (Homo sapiens) (P01375 whole entry, looked up): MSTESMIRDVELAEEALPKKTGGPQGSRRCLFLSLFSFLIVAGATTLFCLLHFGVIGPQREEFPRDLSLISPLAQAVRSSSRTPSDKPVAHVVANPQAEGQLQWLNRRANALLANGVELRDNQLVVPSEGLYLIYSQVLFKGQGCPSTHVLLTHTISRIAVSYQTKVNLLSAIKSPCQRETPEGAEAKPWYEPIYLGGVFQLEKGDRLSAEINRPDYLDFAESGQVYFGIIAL
Sequence of Steroid hormone receptor ERR1 (Homo sapiens) (P11474 whole entry, looked up, the tested form may be a part): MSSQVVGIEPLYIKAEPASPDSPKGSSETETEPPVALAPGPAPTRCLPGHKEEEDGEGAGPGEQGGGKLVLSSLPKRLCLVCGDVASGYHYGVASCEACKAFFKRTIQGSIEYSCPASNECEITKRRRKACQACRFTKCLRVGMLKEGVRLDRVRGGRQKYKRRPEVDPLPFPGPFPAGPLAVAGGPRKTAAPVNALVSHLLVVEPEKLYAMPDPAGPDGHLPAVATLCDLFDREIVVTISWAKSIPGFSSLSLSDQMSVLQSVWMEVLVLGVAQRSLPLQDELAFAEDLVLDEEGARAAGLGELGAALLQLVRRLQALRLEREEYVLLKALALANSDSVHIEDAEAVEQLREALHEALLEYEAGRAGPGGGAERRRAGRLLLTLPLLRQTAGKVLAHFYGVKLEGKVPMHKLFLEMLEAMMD
Sequence of Bile acid receptor (Homo sapiens) (Q96RI1 whole entry, looked up, the tested form may be a part): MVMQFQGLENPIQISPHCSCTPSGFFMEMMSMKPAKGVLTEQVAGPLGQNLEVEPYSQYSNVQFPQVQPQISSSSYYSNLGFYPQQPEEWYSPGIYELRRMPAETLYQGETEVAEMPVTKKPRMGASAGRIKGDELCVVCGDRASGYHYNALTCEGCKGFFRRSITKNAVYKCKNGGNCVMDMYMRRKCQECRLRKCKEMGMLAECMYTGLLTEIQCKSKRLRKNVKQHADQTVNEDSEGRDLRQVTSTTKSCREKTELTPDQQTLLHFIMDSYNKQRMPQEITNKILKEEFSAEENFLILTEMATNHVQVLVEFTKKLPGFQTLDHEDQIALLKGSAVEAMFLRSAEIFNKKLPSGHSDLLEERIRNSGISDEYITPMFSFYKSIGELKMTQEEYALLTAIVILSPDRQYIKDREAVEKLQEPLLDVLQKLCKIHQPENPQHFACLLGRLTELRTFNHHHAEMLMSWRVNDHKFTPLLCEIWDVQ

COc1ccccc1Oc1c(NS(=O)(=O)c2ccc(C(C)(C)C)cc2)nc(-c2ncccn2)nc1OCCO
active: [14] 6.88 µM and 8.61 µM
not listed: [17] | [18]
inactive: all other assays above

OC(C(F)(F)F)(C(F)(F)F)C(O)(C(F)(F)F)C(F)(F)F
inactive: [1] | [8] | [10] | [16]
active: [2] 33.1 µM and 33.8 µM | [3] 48.7 µM and 47.2 µM | [4] 46.9 µM and 58.2 µM | [5] 52.7 µM and 54 µM | [6] 50.7 µM and 51.8 µM | [7] 43 µM and 46.1 µM | [9] 30.3 µM and 24.3 µM | [11] 21.9 µM and 28.8 µM | CD38, CD38 (gene 952) 34.1 µM and 21.9 µM | [12] 43.3 µM and 40.8 µM | [13] 50.6 µM and 49.6 µM | [14] 22.9 µM and 36.4 µM | [15] 26.9 µM and 26.8 µM | [16] 30 µM

O=[N+]([O-])c1cc(S(=O)(=O)Nc2ccccc2)ccc1Nc1ccccc1
inactive: [16]
active: [1] 30.3 µM and 29.5 µM | [2] 26.6 µM and 25.4 µM | [3] 30.2 µM and 32.4 µM | [4] 34.6 µM | [5] 31 µM and 32.2 µM | [6] 32.6 µM and 30.4 µM | [7] 31.5 µM and 29.5 µM | [8] 32.8 µM and 32.9 µM | [9] 31.1 µM and 28.7 µM | [10] 5.14 µM and 5.08 µM | [11] 13.6 µM and 12.6 µM | CD38, CD38 (gene 952) 25 µM and 26 µM | [12] 28.5 µM and 28.6 µM | [13] 34.1 µM and 35.3 µM | [14] 15 µM and 25.7 µM | [15] 29.3 µM and 31.8 µM | [16] 3.86 µM

O=C(O)/C=C\C(=O)O
inactive: [17]

CCOC(=O)c1ccccc1
inactive: [17]

COc1ccc(C(=O)c2ccccc2O)c(O)c1
not listed: [17] | [18]
inactive: all other assays above

CC(=O)OC(C)(C)Cc1ccccc1
inactive: [18]

CCCCC(CC)COC(=O)C=Cc1ccc(OC)cc1 (stereo unspecified)
active: [9] 32.1 µM and 36.7 µM | CD38, CD38 (gene 952) 28.5 µM and 20 µM | [12] 31.7 µM and 32.3 µM | [14] 34.9 µM and 37.8 µM | [15] 31 µM and 35.2 µM | [16] 9.37 µM
inactive: [1] | [2] | [3] | [4] | [5] | [6] | [7] | [8] | [10] | [11] | [13] | [16]
